Drawing on PubChem BioAssay AID720624 (Broad Institute, 2013), this text covers outcome for one molecule.

This test can be described thus: cytotoxicity in SNB-75 CNS cells – cell-based, CellTiter-Glo ATP luminescence, several timepoints, dry powder, mechanism study for HRAS target identification, late-stage follow-up (AID 720624). A general note: In ATP-based viability assays light output follows the ATP content of the culture.

Measured potencies and affinities stand elsewhere. Inconclusive results are not listed. The source made the active and inactive calls.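 Rule for the calls: active = viability loss with half-maximal concentration at most twice the top valid dose, at 8, 24 and 48 hours; inconclusive = timepoint results disagree; inactive = inactive at all three timepoints.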

With `Cc1onc(C(=O)N2CCN(C(c3ccncc3)c3ccncc3)CC2)c1[N+](=O)[O-]`, the molecule was called inactive.
